Here are results for 16 molecules from the supplement of paper PMC12632987.

The chains are these.
B1: FBXL12_hotspot_16_24 (protein)
chain: PVRILVIRQASTQRTPEGVAYQREAAVAAARAGMDAVILVGLAEREEDVPEMEALVADFEAAVRAANPDIIVEGAVARTEEEAEALKAALLARVEARLAA
B2: FBXL12_hotspot_16_20 (protein)
chain: KIMIIRVVAGTEEEARSSVETAKKIAIGLMEAGVDAIILEAIAEKEELLPFLKELVEEKEKELREAAKKYGAKLRILVGTLDDLEELRAQAEAIAAELEA
B3: FBXL12_hotspot_147_13 (protein)
chain: REVTVVVQLGAQAESTARYAAELVVGLGEAGVGRIRVVVRSARLEDALLAARELARAVARLPESVEVEVTFEGLSPEDVARARAVYEATLAAERAAQAAA
B4: FBXL12_hotspot_16_18 (protein)
chain: REIIVVVGLLEAERVESTLTTARDIVAGLREAGVDRVDVVIYTETPEAAAKLAELRPTIVAAIEAEVAAAGGRLSVHDTREAAEATREAILAEIDEREAA
B5: FBXL12_hotspot_141_10 (protein)
chain: RGLVIVIATAAVPEEVRAAVRAAAREAAAAAGVALRFEEAEDEEAAEELRERLLAEAEEEGYDAVGVLVLTSPEMSAERAIAYVRALVAFVAARVARLEA
B6: FBXL12_hotspot_147_12 (protein)
chain: REMTVVVQLGSSAESTAAYAAEVVLGLAQAGVDRIRVVVRTRDHEQALLAARELARADARAPASVTIELTFEGLTPEQVAEALAVYAETLAAERARLAAA
B7: FBXL12_hotspot_16_17 (protein)
chain: RDIVVVVGLLTAERVRSTLERAAEIVEGLRAAGVDRINVVIYAETEEAWAELERLEPTIVARIRAAVAAAGGELHIHRTREEAEKTREEILAEIDEEEEA
B8: FBXL12_hotspot_16_23 (protein)
chain: KIMVVRVRGRTPEELRPTLDRAVEIAIGLMKAGVDAIIFVAVVERAEDLPAVEALVAERRAALEAAAKEHGSKLEVVVGVAADEEAVEARVKALEEELEA
B9: FBXL12_hotspot_16_19 (protein)
chain: KDIILSVGVEEAERVEPSLELALEIVKGLKEAGVDRINVVIYAETEEAYKKIEELKDTILKEIEEAVKEAGGKLSVHKTKEAAEKEIERILEEIDKREEE
B10: FBXL12_hotspot_147_14 (protein)
chain: MKVTIRVVLEEGSETTVEMAIELAKGLHEAGVEEIRVEVEARDPEVALAAAERLAVEIGRGADVAEIRAFDRETGELLRRLDREEIRRIRAAAEEAEAAA
B11: FBXL12_hotspot_186_25 (protein)
chain: QRIEVRVSFSEDLEQARAGLELAIGLLEALLARGLIESAASLARSTVRAARELAARTDDEEVKRLLAEGLERIAEILRKHPELAEELEEVERAAREIRER
B12: FBXL12_hotspot_141_11 (protein)
chain: KGLLIVIMTSSIPEEKREEIKKHAEEAAKKAGIELIFEVAENEEEAEKIKEELLKEAEEKGYDVIGVLTVTDPNMDVERVKAYVEALVEWIKAKLEQLKA
B13: FBXL12_hotspot_162_16 (protein)
chain: MKRLLILSFVIKATESPEEAKKRLKQFEEYALEMIEEALKNPEFKVVVVLASDGSPEDLEWVKEAAKRIKEKFPEVEVEVFETGEAAEKRIEELEEEAER
B14: FBXL12_hotspot_16_22 (protein)
chain: KIMIIKVVAATPEAARGTIETATKIAKGLMEAGVDAVILQAVAEKEEILPFLKELVEEKEKELKEVAKKYGSKLEVFVGTAADLEELEKEVKEKEKELEA
B15: FBXL12_hotspot_147_15 (protein)
chain: MEVTIRVVLGPGSESTVETAIALAAGLHEAGVEKIRIEVEAEDPEEALRAAERLAVEVGRKADVDEILAYDSRTGELLKRLDREEIKEIREEAERREREA
B16: FBXL12_hotspot_16_21 (protein)
chain: KIMIIKVVAPTEEAARSGIETATKIAKGLMEAGVDAIILLAVAEEEALLPFLEELVEKHKEELEEAAKKYGAKLKVIVGTRADLAALEAEAEAIAAELEA

The assay addresses T1, FBXL12, Q9NXK8.
T1 chain: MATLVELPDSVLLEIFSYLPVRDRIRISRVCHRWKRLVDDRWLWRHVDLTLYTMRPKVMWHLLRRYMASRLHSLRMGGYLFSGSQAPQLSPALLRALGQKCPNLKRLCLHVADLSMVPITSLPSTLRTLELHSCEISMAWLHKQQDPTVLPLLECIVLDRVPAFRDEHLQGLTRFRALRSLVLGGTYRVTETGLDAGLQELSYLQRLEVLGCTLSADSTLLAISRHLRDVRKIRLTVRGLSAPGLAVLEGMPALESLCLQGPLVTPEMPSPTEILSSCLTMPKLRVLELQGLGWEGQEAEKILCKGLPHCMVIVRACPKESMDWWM
The experiment in a line: median log2 fold change of GCK-ALFA target abundance (FLAG IP / Myc IP barcode read proportion) (log2 ratio); each designed protein is fused to an ALFA-tag nanobody in HEK293 cells to bring the named protein to FLAG-tagged glucokinase (GCK); Myc marks an untargeted standard; higher = target protein stabilised (more abundant). The following applies: target protein: 3xFLAG-MCP-GCK-ALFA reporter; HEK293 landing pad (RPLP). How it is done:
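LABEL-seq trans screen in HEK293 landing-pad cells. Each de novo designed 100-aa effector handle, binding the indicated effector (E3 ligase, DUB or autophagy protein), is fused to a constant NbALFA target handle and induced with 2 ug/mL doxycycline. A FLAG-MCP-GCK-ALFA target and a Myc-MCP standard reporter were transfected, and after 48 h circRNA barcodes were recovered by anti-FLAG and anti-Myc IP and sequenced. The value is the median across barcodes (at least 3 per design) of log2(FLAG/Myc read-proportion ratio), with the two transfection replicates pooled. Negative values mean degradation and positive values mean stabilisation of the target.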
As to B1, the “median log2 fold change” value amounted to 0.171.
The same measure for B2: -0.134; for B3: -0.0622.
Turning to B4, the “median log2 fold change” value stood at 0.0965.
For the molecule B5, the “median log2 fold change” value is -0.0786.
For the molecule B6, the “median log2 fold change” value was -0.623.
For the molecule B7, the “median log2 fold change” value stood at 0.0399.
Regarding B8, the “median log2 fold change” value was found to be 0.127.
For the molecule B9, the “median log2 fold change” value is -0.0797.
B10: the “median log2 fold change” value was 0.119.
As to B11, the “median log2 fold change” value is 0.0938.
Turning to B12, the “median log2 fold change” value was 0.126.
As to B13, the “median log2 fold change” value was -0.0487.
Consider B14, for which the “median log2 fold change” value came out at 0.0857.
The value for B15 was 0.23; that for B16 was -0.165.
